Unmarked numbers belong to inactive results. Inconclusive results are not listed. A call without a number means that no potency is given here. The source made the active and inactive calls. Unless noted, the call rests on the fitted dose curve; in most records, active means well fitted curve in the direction sought with a large enough effect in the repeat runs; inconclusive means weak or mixed curves; inactive means no such curve, though single readings can be large; an effect the other way counts as inactive or inconclusive.
How the values were obtained:
[1] = qHTS assay to identify small molecule antagonists of the glucocorticoid receptor (GR) signaling pathway - cell viability counter screen (AID 720693); further: nearly all actives have a fitted effect of over 55% in size
[2] = qHTS assay for identifying genotoxic compounds that show differential cytotoxicity against isogenic chicken DT40 cell lines with known DNA damage response pathways - wild type cell line (AID 743012); further: nearly all actives have a fitted effect of over 60% in size; further: potency means the concentration at half of the fitted maximal effect
Summary of the method: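 First, wild type DT40 cells were plated at 300 per well and equilibrated about 0.5 h at 37 C/5% CO2. Next, compounds in DMSO were added and exposure lasted 40 h. Finally, CellTiter-Glo was added for 30 min at room temperature and luminescence recorded.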

[3] = qHTS assay for identifying genotoxic compounds that show differential cytotoxicity against isogenic chicken DT40 cell lines with known DNA damage response pathways - Rev3 mutant cell line (AID 743014); further: nearly all actives have a fitted effect of over 55% in size; further: potency means the concentration at half of the fitted maximal effect
[4] = qHTS assay for identifying genotoxic compounds that show differential cytotoxicity against isogenic chicken DT40 cell lines with known DNA damage response pathways - Rad54/Ku70 mutant cell line (AID 743015); further: nearly all actives have a fitted effect of over 60% in size; further: potency means the concentration at half of the fitted maximal effect
[5] = qHTS assay to identify small molecule antagonists of the androgen receptor (AR) signaling pathway - cell viability counter screen (AID 743033; further: nearly all actives have a fitted effect of over 45% in size)
[6] = qHTS assay to identify small molecule antagonists of the androgen receptor (AR) signaling pathway using the MDA cell line - cell viability counter screen (AID 743041; further: nearly all actives have a fitted effect of over 45% in size)
Summary of the method: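 Same-well cytotoxicity was assessed by CellTiter-Fluor in MDA-kb2 AR-luc cells after 16 h of compound treatment under R1881 agonism.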

[7] = qHTS assay to identify small molecule antagonists of the thyroid receptor (TR) signaling pathway - cell viability counter screen (AID 743064); further: nearly all actives have a fitted effect of over 50% in size
Summary of the method: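 Viability of T3-stimulated (1 nM final) GH3.TRE-Luc cells is measured by CellTiter-Fluor fluorescence after 23.5 h compound exposure at 37 °C plus 30 min reagent incubation.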

[8] = target: Androgen receptor (Homo sapiens) (UniProt P10275); assay: qHTS assay to identify small molecule antagonists of the androgen receptor (AR) signaling pathway (AID 743035; active means well fitted inhibition curve with a large enough effect in the signal ratio in the repeat runs, not every such curve was filed as active; the % refers to the signal ratio)
Summary of the method: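 Beta-lactamase FRET read (2 h RT incubation with LiveBLAzer B/G) following 16 h of compound plus R1881 treatment of AR-UAS-bla HEK293 cells, which had been pre-incubated 4 h at 37C.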

[9] = target: Androgen receptor (Homo sapiens) (UniProt P10275); assay: qHTS assay to identify small molecule agonists of the androgen receptor (AR) signaling pathway using the MDA cell line (AID 743040; further: nearly all actives have a fitted effect of over 20% in size)
Summary of the method: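 Human breast carcinoma MDA-kb2 reporter cells (MMTV-luc, AR/GR elements) were treated for 16 h at 37C in 0% CO2 following a 5 h settling period. Signal was quantified by ONE-Glo luminescence.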

[10] = target: Androgen receptor (Homo sapiens) (UniProt P10275); assay: qHTS assay to identify small molecule antagonists of the androgen receptor (AR) signaling pathway using the MDA cell line (AID 743042; further: nearly all actives have a fitted effect of over 55% in size)
Summary of the method: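 MDA-kb2 breast carcinoma cells carrying MMTV-luciferase (AR/GR responsive) were co-treated with compounds and the agonist R1881 for 16 h at 37C. Inhibition read as ONE-Glo luminescence; CellTiter-Fluor fluorescence measured in parallel for cytotoxicity.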

Androgen receptor (Homo sapiens), sequence (P10275 whole entry, looked up): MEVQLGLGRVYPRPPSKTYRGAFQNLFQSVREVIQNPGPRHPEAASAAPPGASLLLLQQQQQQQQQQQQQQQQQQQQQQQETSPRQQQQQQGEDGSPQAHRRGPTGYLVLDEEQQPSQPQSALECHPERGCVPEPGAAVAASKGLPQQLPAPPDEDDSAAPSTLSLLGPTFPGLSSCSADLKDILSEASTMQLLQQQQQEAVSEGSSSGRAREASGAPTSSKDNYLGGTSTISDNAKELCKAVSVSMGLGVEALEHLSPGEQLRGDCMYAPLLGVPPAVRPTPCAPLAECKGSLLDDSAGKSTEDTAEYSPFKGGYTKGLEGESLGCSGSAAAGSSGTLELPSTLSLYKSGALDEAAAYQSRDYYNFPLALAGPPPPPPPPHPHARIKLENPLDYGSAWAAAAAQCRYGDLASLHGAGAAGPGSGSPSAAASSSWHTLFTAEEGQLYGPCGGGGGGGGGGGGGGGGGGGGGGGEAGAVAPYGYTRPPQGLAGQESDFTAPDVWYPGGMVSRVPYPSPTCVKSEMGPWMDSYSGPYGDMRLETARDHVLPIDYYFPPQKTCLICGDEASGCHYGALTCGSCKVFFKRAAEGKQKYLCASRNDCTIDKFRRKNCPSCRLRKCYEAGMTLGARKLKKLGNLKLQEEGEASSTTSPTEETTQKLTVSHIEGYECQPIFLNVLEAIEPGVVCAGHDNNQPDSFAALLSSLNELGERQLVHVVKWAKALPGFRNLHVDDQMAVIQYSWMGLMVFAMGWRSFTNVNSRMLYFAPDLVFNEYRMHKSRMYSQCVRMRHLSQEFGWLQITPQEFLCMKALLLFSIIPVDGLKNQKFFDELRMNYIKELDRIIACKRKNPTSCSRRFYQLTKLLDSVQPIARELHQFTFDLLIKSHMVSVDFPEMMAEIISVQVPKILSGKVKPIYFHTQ

| Structure (SMILES) | outcome [1] | Potency [2] | Potency [3] | Potency [4] | outcome [5] | outcome [6] | Potency [7] | outcome [8] | outcome [9] | outcome [10] |
| --- | --- | --- | --- | --- | --- | --- | --- | --- | --- | --- |
| O=C(OOC(=O)c1ccccc1)c1ccccc1 | inactive | inactive | inactive | inactive | inactive | inactive | inactive | – | – | – |
| Nc1cc(S(=O)(=O)O)ccc1O | inactive | inactive | inactive | inactive | inactive | inactive | inactive | inactive | inactive | inactive |
| CC(C)OC(=O)C(C(=O)OC(C)C)=C1SC=CS1 | inactive | 23.7 µM (active) | 26.6 µM (active) | 23.7 µM (active) | inactive | inactive | – | – | inactive | inactive |
| O=C1c2ccccc2C(=O)N1CO | inactive | inactive | inactive | inactive | inactive | inactive | inactive | inactive | inactive | inactive |
| C=CC(=O)OCC[N+](C)(C)C | inactive | inactive | inactive | inactive | inactive | inactive | inactive | – | – | – |
| COc1cc2nc(N3CCN(C(=O)C4CCCO4)CC3)nc(N)c2cc1OC (stereo not drawn) | inactive | inactive | inactive | inactive | inactive | inactive | – | – | – | – |
| COC(=O)c1ccc(C(=O)O)cc1 | inactive | inactive | inactive | inactive | inactive | inactive | inactive | – | – | – |
| CC/C=C/CCCCCCCCCCOC(C)=O | inactive | inactive | 43.3 µM (active) | inactive | inactive | – | inactive | – | – | – |
| CC(O)CCCCn1c(=O)c2c(ncn2C)n(C)c1=O (stereo not drawn) | inactive | inactive | inactive | inactive | inactive | inactive | inactive | – | – | – |
| COC(=O)c1c(C)cc(O)c(C)c1O | inactive | 61.1 µM (active) | 54.5 µM (active) | 61.1 µM (active) | inactive | inactive | inactive | – | – | – |
| CCCCC(CC)CCC(CC(C)C)OS(=O)(=O)O (stereo not drawn) | inactive | inactive | inactive | inactive | inactive | – | inactive | – | – | – |
| C/C=C(\C)C=O | inactive | inactive | inactive | inactive | inactive | – | inactive | – | – | – |
| CCCCCCCCCCCBr | inactive | inactive | inactive | inactive | inactive | – | inactive | – | – | – |
| Cc1ccccc1OCC(=O)O | inactive | inactive | inactive | inactive | – | inactive | – | – | – | – |
| C/C=C(\C)C(=O)OC/C=C(\C)CCC=C(C)C | inactive | inactive | inactive | inactive | – | inactive | – | – | – | – |
| COC(=O)c1ccccc1Cl | inactive | inactive | inactive | inactive | inactive | – | inactive | – | – | – |
| CC(C)C(C)C | inactive | inactive | inactive | inactive | inactive | inactive | inactive | – | – | – |
| CC1(C)S[C@@H]2[C@H](NC(=O)Cc3ccccc3)C(=O)N2[C@H]1C(=O)O (tested in a mixture with another compound) | inactive | inactive | inactive | inactive | inactive | inactive | inactive | – | – | – |
| CCc1ncc(C)[nH]1 | inactive | inactive | inactive | inactive | – | – | inactive | inactive | inactive | inactive |
| O=C(O)/C=C(\CC(=O)O)C(=O)O | inactive | inactive | inactive | inactive | inactive | inactive | inactive | – | – | – |
| CCc1ccc(CC)cc1 | inactive | inactive | inactive | inactive | inactive | – | inactive | – | – | – |
| CCCCCCCCCCCC(C)=O | inactive | inactive | inactive | inactive | inactive | inactive | inactive | – | – | – |
| CCCCCCCCCCCCCCCC(=O)OC | inactive | inactive | inactive | inactive | inactive | inactive | inactive | – | – | – |
| CNCCc1ccccn1 | inactive | inactive | inactive | inactive | inactive | inactive | inactive | – | – | – |
| C=CCn1cc[n+](C)c1 | inactive | inactive | inactive | inactive | inactive | inactive | inactive | – | – | – |
| CCCOc1ccc(C(=O)OCCN(CC)CC)cc1N | inactive | 9.44 µM (active) | 6.68 µM (active) | 13.3 µM (active) | inactive | – | inactive | – | – | – |
| CCOC(=O)CC(C(C)=O)C(C)=O | inactive | inactive | inactive | inactive | inactive | inactive | inactive | – | – | – |
| CCCCCCCOC(C)=O | inactive | inactive | inactive | inactive | inactive | – | inactive | – | – | – |
| CC(C)c1cc(C(C)C)cc(C(C)C)c1 | inactive | inactive | inactive | inactive | inactive | inactive | inactive | – | – | – |
